“And” between values parts separate entries of the source, which are not always exact repeats. Equal values may be shown once. Inconclusive results are not listed. Some structures have more than one record in an assay (separate samples or runs), and their calls can disagree. The source made the active and inactive calls. Calls follow the shape of the dose curve; as a rule, active = well fitted curve in the direction sought with a large enough effect; inconclusive = small, poorly fitted or top-dose-only effect, or another doubt; inactive = no such curve, though single readings can be large; an effect the other way counts as inactive or inconclusive.

20 compounds from PubChem BioAssay (NCATS) can be followed below.

Experiment [1] has as its target Metallo-beta-lactamase type 2 (Klebsiella pneumoniae) (UniProt C7C422). The experiment in a line: qHTS to identify inhibitors of the New Delhi Metallo-beta-lactamase (NDM): assay validation screen against the NCATS LOPAC Collection (AID 1794843). Also: % is scaled to controls: 0 for no effect and ±100 for the full control effect. In outline:
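Absorbance at 485 nm from nitrocefin turnover (50 uM solution added), read at plateau, gives the read-out. Compounds in DMSO were incubated first with 2 nM final NDM-1 in pH 7.0 HEPES buffer containing 1 uM ZnSO4 and 0.01% Tween20.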

The target of experiment [2] is Glutathione peroxidase 1 (Homo sapiens) (UniProt P07203). The experiment in a line: Primary qHTS Assay for Inhibitors of Recombinant Selenoprotein Glutathione Peroxidase 1 (GPX1) (AID 1845191). Also: nearly all actives have a fitted effect of over 65% in size. Also: potency is read from the fitted curve at half-maximal effect. As to activity, negative = inhibition: % is scaled to controls: 0 for no effect and ±100 for the full control effect. In outline:
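GR-coupled assay: compounds preincubated 30 min at room temperature with GPX1, then reaction started with CHP; final 10 nM GPX1, 1 mM GSH, 0.5 mM CHP, 0.5 mM NADPH, 100 nM GR, 0.01% BSA, pH 7.5 Tris buffer. NADPH fluorescence (340/450 nm) read at 0 and 15 min.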

Experiment [3] addresses Phospholipid hydroperoxide glutathione peroxidase GPX4 (Homo sapiens) (UniProt P36969). Kind of experiment: Primary qHTS Assay for Inhibitors of Recombinant Selenoprotein Glutathione Peroxidase 4 (GPX4) (AID 1845192). Also: nearly all actives have a fitted effect of over 65% in size. Also: potency is read from the fitted curve at half-maximal effect. In outline:
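GR-coupled assay: recombinant GPX4 preincubated 30 min with compound at room temperature; final 200 nM GPX4, 1 mM GSH, 0.5 mM cumene hydroperoxide, 0.5 mM NADPH, 100 nM GR, 0.01% BSA, pH 7.5 Tris. NADPH fluorescence (340/450 nm) read at 0 and 15 min.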
(Quantitative high-throughput screening tests each substance at several concentrations.)

Experiment [4] can be described thus: Quantitative High-Throughput drug screen in 47 multiple myeloma cell lines against the NCATS MIPE library collection: FR4_PLB cell viability assay (AID 1918924; also: nearly all actives have a fitted effect of over 35% in size; also: potency is read from the fitted curve at half-maximal effect). In outline: (§1)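 Inhibition of cell viability is measured here. Each line was plated at 500 cells per well, treated with MIPE 4.0 drugs, kept 48 hours at 37C, then assayed for ATP content by CellTiter-Glo luminescence.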

A short description of experiment [5]: Quantitative High-Throughput drug screen in 47 multiple myeloma cell lines against the NCATS MIPE library collection: AMO1_DSMZ cell viability assay (AID 1918927; also: nearly all actives have a fitted effect of over 30% in size; also: potency is read from the fitted curve at half-maximal effect). In outline: (§2)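 CellTiter-Glo luminescence (ATP) after 48 h compound exposure, 37C/5% CO2; 500 cells/well; MIPE 4.0 approved/investigational drugs pinned in; DMSO = 100%, media only = 0% viability.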

A short description of experiment [6]: Quantitative High-Throughput drug screen in 47 multiple myeloma cell lines against the NCATS MIPE library collection: ARD_JJKsccE7 cell viability assay (AID 1918929; also: potency is read from the fitted curve at half-maximal effect). Put shortly:
as §2

The nature of experiment [7]: Quantitative High-Throughput drug screen in 47 multiple myeloma cell lines against the NCATS MIPE library collection: Karpas620_DSMZ cell viability assay (AID 1918959). Also: nearly all actives have a fitted effect of over 30% in size. Also: potency is read from the fitted curve at half-maximal effect. In outline:
as §1

The nature of experiment [8]: Quantitative High-Throughput drug screen in 47 multiple myeloma cell lines against the NCATS MIPE library collection: KMM1_JCRB cell viability assay (AID 1918960).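 Also: 100% = DMSO-treated cells and 0% = medium-only wells; nearly all actives have a fitted effect of over 30% in size.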 Put shortly: (§3)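 ATP readout (CellTiter-Glo), 48 h drug incubation, 37 °C/5% CO2, 500 cells per well; normalisation to DMSO (100%) and media-only (0%) controls.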
Experiment [9] in a line: Quantitative High-Throughput drug screen in 47 multiple myeloma cell lines against the NCATS MIPE library collection: JIM3_ECACC cell viability assay (AID 1918963; also: nearly all actives have a fitted effect of over 35% in size; also: potency is read from the fitted curve at half-maximal effect). In outline:
as §1

A short description of experiment [10]: Quantitative High-Throughput drug screen in 47 multiple myeloma cell lines against the NCATS MIPE library collection: Delta47_JCRB cell viability assay (AID 1918925; also: nearly all actives have a fitted effect of over 45% in size; also: potency is read from the fitted curve at half-maximal effect). In outline: as §2
Experiment [11] is described as follows: Quantitative High-Throughput drug screen in 47 multiple myeloma cell lines against the NCATS MIPE library collection: EJM_DSMZ cell viability assay (AID 1918926; also: nearly all actives have a fitted effect of over 30% in size; also: potency is read from the fitted curve at half-maximal effect). In outline: as §2
Experiment [12] can be described thus: Quantitative High-Throughput drug screen in 47 multiple myeloma cell lines against the NCATS MIPE library collection: KHM11_PLB cell viability assay (AID 1918962). Also: nearly all actives have a fitted effect of over 35% in size. Also: potency is read from the fitted curve at half-maximal effect. Put shortly: as §1
The nature of experiment [13]: Quantitative High-Throughput drug screen in 47 multiple myeloma cell lines against the NCATS MIPE library collection: Karpas417_ECACC cell viability assay (AID 1918961). Also: potency is read from the fitted curve at half-maximal effect. The settings on record: Karpas417 myeloma viability, CellTiter-Glo ATP luminescence, 48 h; viability (% of DMSO): at 45.8 µM (top of the series) unless noted. Put shortly:
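qHTS of the MIPE 4.0 collection: 500 myeloma cells/well, 48 h drug exposure at 37C in 5% CO2, then CellTiter-Glo for 5 min at room temperature before luminescence reading.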
(In ATP-based viability assays light output follows the ATP content of the culture.)

The test system of experiment [14] is Nanoluciferase (engineered Oplophorus gracilirostris luciferase). The experiment in a line: Primary Nanoluciferase (NLuc) qHTS assay for identification of artifact compounds. (AID 1845222).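 Also: NLuc secreted into diluted conditioned medium of S16 cells; 0% = DMSO and -100% = no enzyme.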 In outline:
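qHTS format, against NLuc in S16 cell-conditioned medium. Nano-Glo substrate 1:100 was added after 15 min at room temperature. Luminescence was taken after a further 5 min.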

Experiment [15] is described as follows: Primary redox qHTS assay for identification of artifact compounds. (AID 1845223). In outline:
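Amplex Red (25 uM) and HRP (250 mU/mL) in HBSS, with compounds for 15 min, then 250 uM DTT for 30 min, room temperature, dark. Fluorescence 525/598 nm read; normalized to DMSO and 10 uM DA3003; Hill fit.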

A short description of experiment [16]: Quantitative High-Throughput drug screen in 47 multiple myeloma cell lines against the NCATS MIPE library collection: ARP1_JJKsccF8 cell viability assay (AID 1918928; also: nearly all actives have a fitted effect of over 40% in size). In outline:
as §3

Metallo-beta-lactamase type 2 (Klebsiella pneumoniae), sequence (C7C422 whole entry, looked up): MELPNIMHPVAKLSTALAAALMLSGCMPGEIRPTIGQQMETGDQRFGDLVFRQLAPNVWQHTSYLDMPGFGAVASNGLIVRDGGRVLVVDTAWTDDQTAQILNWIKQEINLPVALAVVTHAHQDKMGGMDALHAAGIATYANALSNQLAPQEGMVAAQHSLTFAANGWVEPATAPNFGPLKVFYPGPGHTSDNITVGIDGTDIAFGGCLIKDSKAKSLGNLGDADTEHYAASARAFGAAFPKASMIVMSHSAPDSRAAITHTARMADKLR
Phospholipid hydroperoxide glutathione peroxidase GPX4 (Homo sapiens), sequence (P36969 whole entry, looked up): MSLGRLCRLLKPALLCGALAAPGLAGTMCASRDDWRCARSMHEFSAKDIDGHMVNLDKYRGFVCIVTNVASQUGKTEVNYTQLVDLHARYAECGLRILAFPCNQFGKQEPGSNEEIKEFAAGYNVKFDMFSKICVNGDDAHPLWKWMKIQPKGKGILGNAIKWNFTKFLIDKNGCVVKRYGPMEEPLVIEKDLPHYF
Glutathione peroxidase 1 (Homo sapiens), sequence (P07203 whole entry, looked up): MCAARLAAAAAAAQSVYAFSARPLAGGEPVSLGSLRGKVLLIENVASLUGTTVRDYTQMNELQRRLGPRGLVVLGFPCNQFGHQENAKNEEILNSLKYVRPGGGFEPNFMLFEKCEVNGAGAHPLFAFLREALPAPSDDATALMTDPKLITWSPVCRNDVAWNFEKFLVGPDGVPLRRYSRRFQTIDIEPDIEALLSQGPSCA

Turning to `NS(=O)(=O)c1cc2c(cc1Cl)NC=NS2(=O)=O`, in [1], the compound was classed as inactive. Besides, the Potency result in experiment [2], in experiment [3], in [4], in [5], in experiment [6] and in experiment [7] was “inactive” each time. Further, the Potency entry in [8] and in experiment [9] was “inactive” in each case.

`CCOC(=O)C1=C[C@]2(CC)CCCN3CCc4c(n1c1ccccc41)[C@@H]32`: the compound was classed as inactive in experiment [1]. Also, the Potency in experiment [2] was 12.8 µM (active); in experiment [4] it was 20.9 µM (active); in [10], 10.5 µM (active); in experiment [11], 20.9 µM (active); in experiment [5], 16.6 µM (active); in [7], 23.5 µM (active). For the same compound, the Potency in [12] was 9.35 µM (active); in experiment [9], 11.8 µM (active). The Potency result in experiment [3] was “inactive”.

On to `CCn1cc(C(=O)O)c(=O)c2cc(F)c(N3CCNC(C)C3)c(F)c21` (centres undefined), for which the result in experiment [1] was inactive. The Potency entry in [2], in experiment [3], in experiment [4], in [5], in experiment [6] and in experiment [7] was “inactive” in each case. Also, the Potency entry in experiment [8], in experiment [12] and in experiment [9] was “inactive” each time.

Regarding `O=C1CCc2cc(OCCCCc3nnnn3C3CCCCC3)ccc2N1`, the call in [1] was inactive. The Potency result in [2], in [3], in [4], in experiment [11], in experiment [5] and in experiment [7] was “inactive” throughout. In [9], the Potency entry was “inactive”. For the same compound, the viability (% of DMSO) in experiment [13] is 113% (active).

Turning to `CCN(CC)CCCC(C)Nc1ccnc2cc(Cl)ccc12` (centres undefined), the outcome in experiment [1] was inactive. Moreover, the Potency result in experiment [2], in experiment [3], in [4], in experiment [8] and in experiment [9] was “inactive” throughout. Moreover, the activity, negative = inhibition in experiment [14] is 2.98% [at 11.6 µM] (inactive). Further, in [15], the redox activity (% of DA3003) is -9.33% [at 11.5 µM] (inactive). For the same compound, the Potency in experiment [5] was 0.187 µM (active); in experiment [13], 52.6 nM (active).

In the case of `Nc1nc2c(ncn2COCCO)c(=O)[nH]1`, the compound was classed as inactive in [1]. Further, the Potency result in experiment [2], in experiment [3], in [4], in [11], in experiment [16] and in [7] was “inactive” each time. In addition, the Potency result in [8], in experiment [12] and in experiment [9] was “inactive” throughout.

As for `N=c1nc(N2CCCCC2)cc(N)n1O`, in [1], the outcome was inactive. For the same compound, the Potency entry in [2], in [3], in experiment [4], in [11], in experiment [5] and in [6] was “inactive” throughout. For the same compound, the Potency entry in experiment [7], in experiment [8] and in experiment [9] was “inactive” throughout.

With `OC(CCN1CCCCC1)(c1ccccc1)C1CC2C=CC1C2` (centres undefined), the compound was called inactive in experiment [1]. For the same compound, the Potency entry in [2], in [3], in experiment [4], in experiment [10], in [11] and in [5] was “inactive” each time. Further, the Potency result in experiment [7] and in experiment [13] was “inactive” each time.

Consider `OC(CN1CCC(Cc2ccc(F)cc2)CC1)c1ccc(Cl)cc1` (centres undefined), for which the outcome in experiment [1] was inactive. Besides, the Potency entry in [2], in [3], in experiment [4], in experiment [5], in [16] and in [6] was “inactive” each time. Besides, the Potency result in experiment [7], in experiment [8] and in experiment [9] was “inactive” throughout.

With `c1ccc([C@H]2CN3CCSC3=N2)cc1`, in [1], the compound was called inactive. The Potency result in experiment [2], in [3], in experiment [4], in experiment [11], in [5] and in experiment [6] was “inactive” in each case. The Potency entry in experiment [7], in experiment [8] and in experiment [9] was “inactive” throughout.

On to `O=c1[nH]cnc2[nH]ncc12`, for which, in experiment [1], the outcome was inactive. The Potency result in [2], in [3], in experiment [4], in experiment [10], in [11] and in [5] was “inactive” in each case. In addition, the Potency result in experiment [16], in [7], in [13] and in experiment [9] was “inactive” throughout. The Potency in [6] is 23.5 µM (active).

Regarding `CC(C)(Sc1ccc(CCN(CCCCC2CCCCC2)C(=O)NC2CCCCC2)cc1)C(=O)O`, the call in experiment [1], in experiment [14] and in [15] was inactive. The Potency result in experiment [2], in experiment [5], in experiment [6], in [7] and in experiment [9] was “inactive” throughout. Moreover, the Potency entry in experiment [3] is “inactive and 6.4 µM (active)”.

On to `CCCC(CCC)C(=O)O`, for which the outcome in experiment [1] was inactive. Moreover, the Potency entry in experiment [2], in experiment [3], in experiment [4], in [5], in experiment [6] and in experiment [7] was “inactive” in each case. Further, the Potency result in experiment [8] and in experiment [12] was “inactive” each time.

With `CC(=O)Oc1ccccc1C(=O)O`, the compound was called inactive in experiment [1]. For the same compound, the Potency entry in experiment [2], in experiment [3], in [4] and in experiment [8] was “inactive” throughout. Moreover, in experiment [11], the Potency is 8.33 µM (active).

Turning to `N[C@@H]1CONC1=O`, the outcome in [1] was inactive. Moreover, the Potency entry in [2], in [3], in experiment [4], in experiment [10], in [11] and in experiment [5] was “inactive” each time. Besides, the Potency result in [6], in experiment [7], in experiment [8], in experiment [13] and in [9] was “inactive” in each case.

Take `C1COC(NC(C2CC2)C2CC2)=N1`: the compound was called inactive in experiment [1]. Further, the Potency result in experiment [2], in experiment [3], in [4], in [11] and in [12] was “inactive” in each case.

For the compound `NNCCc1ccccc1`, the outcome in experiment [1] was inactive. Further, the Potency result in [2], in [3], in [11], in experiment [6], in [13] and in [12] was “inactive” throughout. The Potency result in experiment [9] is “inactive”. The figures for the Potency in experiment [4], in [5] and in experiment [7] were 6.62 µM (active), 18.7 µM (active) and 16.6 µM (active), respectively.

In the case of `O=C(O)CCc1ccc(NCc2cccc(Oc3ccccc3)c2)cc1`, the call in [1] and in experiment [14] was inactive. Besides, the Potency entry in experiment [2], in [3], in [4], in experiment [5], in experiment [6] and in experiment [7] was “inactive” throughout. In addition, the Potency entry in experiment [13] and in experiment [9] was “inactive” each time.

Consider `Cc1[nH]c(=O)c(C#N)cc1-c1ccc2nccn2c1`, for which the compound was called inactive in experiment [1]. The Potency result in experiment [2], in [3], in experiment [4], in experiment [10], in experiment [11] and in experiment [16] was “inactive” throughout. Further, the Potency result in experiment [6], in experiment [8], in experiment [12] and in experiment [9] was “inactive” throughout.

Turning to `O=C1CCC(N2C(=O)c3ccccc3C2=O)C(=O)N1` (centres undefined), the outcome in experiment [1] was inactive. Also, the Potency result in experiment [2], in [3], in [4], in experiment [10], in experiment [11] and in experiment [6] was “inactive” in each case. Besides, the Potency entry in experiment [7], in experiment [8], in experiment [12] and in experiment [9] was “inactive” throughout.
